Test results published in PubChem BioAssay (Tox21).
Results filed as inconclusive are left out. A number with no mark means an inactive call. Calls of active or inactive are those of the source. The call rests on the fitted dose curve; in most records, active means well fitted curve in the direction sought with a large enough effect in the repeat runs; inconclusive means weak or mixed curves; inactive means no such curve, though single readings can be large; an effect the other way counts as inactive or inconclusive.

Assay: qHTS assay to identify small molecule antagonists of the retinoic acid receptor (RAR) signaling pathway (AID 1159552; further: nearly all actives have a fitted effect of over 50% in size)
Details: C3RL4 RARE luciferase reporter, retinol-stimulated, 6 h; series mostly up to 92.4 µM; activity, negative = inhibition: at the top concentration
Method in brief: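 C3RL4 RARE-luc cells, overnight plating; retinol 1 uM final added right after compound; 6 hr 37 C; luciferase read at 30 min RT.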
On the % scale 0 is the no-effect control and ±100 the full control effect; potency means the concentration at half of the fitted maximal effect.

Compound | activity, negative = inhibition | Potency
CCc1ccccc1C | -2.85% | 
BrC(Br)Br | 0.491% | 
CCCN(CCC)CCc1c[nH]c2ccccc12 | 55% | 
COS(=O)(=O)c1ccc(C)cc1 | 2.74% | 
CC(C)CC(C)(c1ccc(O)cc1)c1ccc(O)cc1 | -18.7% | 
CC(=O)OC1(c2ccccc2)CCN(CCc2ccccc2)CC1 | 1.74% | 
CCN | 0.768% | 
O=C1NCN(c2ccccc2)C12CCN(CC1COc3ccccc3O1)CC2 (stereo not given) | 12.5% [at 42.5 µM] | 
Nc1c(Oc2ccccc2)cc(O)c2c1C(=O)c1ccccc1C2=O | 143% [at 42.5 µM] | 
CCOC(=O)C1(c2ccccc2)CCN(CCC(C#N)(c2ccccc2)c2ccccc2)CC1 | -16.5% [at 42.5 µM] | 
OC(c1ccc(Cl)cc1)(c1ccc(Cl)cc1)C(Cl)(Cl)Cl | 33.9% | 
O=c1[nH]c2ccccc2n1CCCN1CCC(n2c(=O)[nH]c3cc(Cl)ccc32)CC1 | 45.7% [at 42.5 µM] | 
CCCN(CC)CC1COC2(CCC(C(C)(C)C)CC2)O1 (stereo not given) | -5% | 
N#C/C=C/C#N | 15.3% | 
N#CCCSCCC#N | 1.7% | 
CCOCn1c(-c2ccc(Cl)cc2)c(C#N)c(Br)c1C(F)(F)F |  | 3.06 µM (active)
C[C@]12CC[C@H]3[C@@H](CCC4=CC(=O)CC[C@@]43C)[C@@H]1CC[C@@H]2O |  | 48.2 µM (active)
N#CC(Cl)Cl | 56.6% | 
ClC1=C(Cl)C2(Cl)C3C(Cl)C=CC3C1(Cl)C2(Cl)Cl (stereo not given) | -8.69% | 
CC(C)[C@H](C(=O)OC(C#N)c1cccc(Oc2ccccc2)c1)c1ccc(OC(F)F)cc1 (stereo not given in full) | -18.9% | 
Oc1c(Cl)c(Cl)cc(Cl)c1Cl |  | 66.7 µM (active)
Cc1ccc(OP(=O)(Oc2ccccc2)Oc2ccccc2)cc1 | -1.85% | 
c1ccc2cc3c(cc2c1)-c1cccc2cccc-3c12 | -1.31% | 
CCCCCCCCCCCCCN1CC(C)OC(C)C1 (stereo not given) | -3.58% | 

Assay: qHTS assay to identify small molecule agonists of the retinoic acid receptor (RAR) signaling pathway (AID 1159553)
Details: C3RL4 RARE luciferase reporter, agonist, 6 h; series mostly up to 73.3 µM; activation: at the top concentration
Method in brief: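 Luminescence was measured 30 min after luciferase reagent addition at room temperature. Before that, C3RL4 reporter cells (1,000 per well, plated overnight) were treated with compound for 6 hr at 37 C and 5% CO2.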

Compound | activation | Potency
BrC(Br)Br | -0.23% | 
Cc1c(Cl)c(=O)oc2cc(OP(=O)(OCCCl)OCCCl)ccc12 | -0.334% | 
CC(C)CC(C)(c1ccc(O)cc1)c1ccc(O)cc1 |  | inactive
CC(=O)OC1(c2ccccc2)CCN(CCc2ccccc2)CC1 | -5.62% [at 94.8 µM] | 
CCN | 0.137% [at 94.8 µM] | 
CCOC(=O)C1(c2ccccc2)CCN(CCC(C#N)(c2ccccc2)c2ccccc2)CC1 | -7.66% | 
Clc1ccc(C(Cl)(Cl)Cl)c(Cl)c1 | -1.02% [at 94.8 µM] | 
CC(=O)Nc1ccc2c(c1)Cc1ccccc1-2 |  | 6.21 µM (active)
OC(c1ccc(Cl)cc1)(c1ccc(Cl)cc1)C(Cl)(Cl)Cl | 5.56% | 
COC(=O)N(C(=O)N1CO[C@@]2(C(=O)OC)Cc3cc(Cl)ccc3C2=N1)c1ccc(OC(F)(F)F)cc1 | -4.89% | 
O=c1[nH]c2ccccc2n1CCCN1CCC(n2c(=O)[nH]c3cc(Cl)ccc32)CC1 | -1.18% | 
CCOC(=O)CC(=O)CCl | -3.15% | 
CCOc1cc(C(C)(C)C)ccc1C1COC(c2c(F)cccc2F)=N1 (stereo not given) | -6.66% | 
N#C/C=C/C#N | -3% [at 94.8 µM] | 
O=c1c(C2CC(c3ccc(-c4ccc(Br)cc4)cc3)Cc3ccccc32)c(O)sc2ccccc12 (stereo not given) | -9.13% | 
N#CCCSCCC#N | -0.892% | 
Clc1ccc(CSC(Cn2ccnc2)c2ccc(Cl)cc2Cl)cc1 (stereo not given) | -4.35% | 
C[C@]12CC[C@H]3[C@@H](CCC4=CC(=O)CC[C@@]43C)[C@@H]1CC[C@@H]2O | -10.7% | 
N#CC(Cl)Cl |  | 47.3 µM (active)
CCOCCOC(C)=O | 15.5% | 
CC(C)[C@H](C(=O)OC(C#N)c1cccc(Oc2ccccc2)c1)c1ccc(OC(F)F)cc1 (stereo not given in full) | -4.57% | 
O=[N+]([O-])c1cc([N+](=O)[O-])c2ccccc2c1 | -9.21% | 
Oc1c(Cl)c(Cl)cc(Cl)c1Cl | -5.36% [at 94.8 µM] | 
Cc1ccc(OP(=O)(Oc2ccccc2)Oc2ccccc2)cc1 | -0.493% [at 94.8 µM] | 
CC(C)CCCCCOC(=O)c1ccccc1C(=O)OCCCCCC(C)C | -2.77% | 
c1ccc2cc3c(cc2c1)-c1cccc2cccc-3c12 | 2.98% | 
